Test results reported in PubChem BioAssay (NCI).
The panel holds about 79,000 compounds, 15% with a hit somewhere; the sample as a whole holds those more often. Rule as the data show it: active = growth inhibition above about 70%; inactive = the rest.

What was measured:
[1] = NCI Yeast Anticancer Drug Screen. Data for the rad50 strain (AID 155);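 also: 0% = growth of vehicle-only cultures of the same strain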; conditions: S. cerevisiae rad50 strain growth inhibition; at 50.0 µM; hits give high values
In short: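 Genetically altered yeast (DNA repair pathway); compound treatment; growth inhibition vs vehicle ctrl.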

[2] = NCI Yeast Anticancer Drug Screen. Data for the mec2-1 strain (AID 157); conditions: S. cerevisiae mec2-1 strain, at 50.0 µM, hits give high values
In short: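 Vehicle-treated cultures served as reference for growth inhibition of compound-exposed mec2-1 yeast.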

[3] = NCI Yeast Anticancer Drug Screen. Data for the sgs1 mgt1 strain (AID 161);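 also: 0% = growth of cultures given vehicle only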; conditions: S. cerevisiae sgs1 mgt1 strain, at 50.0 µM, hits give high values
In short: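 Test agents were incubated with a DNA-repair-mutant yeast strain. Growth was then read and compared against vehicle-treated controls.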

[4] = NCI Yeast Anticancer Drug Screen. Data for the cln2 rad14 strain (AID 165);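 also: 0% = growth equal to vehicle treated cultures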; conditions: S. cerevisiae cln2 rad14 strain, at 50.0 µM, hits give high values
In short: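 Each compound was tested on cln2 rad14 yeast. Inhibition of growth was calculated against vehicle-exposed controls.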

[5] = NCI Yeast Anticancer Drug Screen. Data for the bub3 strain (AID 167); conditions: S. cerevisiae bub3 mutant strain, at 50.0 µM, hits give high values
In short: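 Yeast carrying a defined mutation is treated with each compound, and growth is compared with that of vehicle-exposed cells to give inhibition.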

[6] = NCI Yeast Anticancer Drug Screen. Data for the mlh1 rad18 strain (AID 175); conditions: S. cerevisiae mlh1 rad18 strain growth inhibition; at 50.0 µM; hits give high values
In short: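 Vehicle-treated cultures served as the reference for growth inhibition in a yeast strain carrying DNA damage repair alterations exposed to each compound.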

Measured: growth inhibition

Cc1nnc(-c2ccccc2)s1
inactive: [1] 15.1% | [2] 12.3% | [3] -3.2% | [4] 12.1% | [5] -10.6% | [6] -7.45%

Cc1cccc2c1C(=O)C(C1OC(=O)c3ccccc31)C2 (centres undefined)
inactive: [1] 7.15% | [2] 9.75% | [3] 1.5% | [4] -31% | [5] 13.5% | [6] -12.4%

Cc1cnc2cc(Cl)ccc2c1SCC(=O)O
inactive: [1] 3.6% | [2] -39.7% | [3] -42.9% | [4] -24.4% | [5] -36.6% | [6] 1.05%

O=[N+]1C=CC(=NN=c2ccn([O-])cc2)C=C1
inactive: [1] 33.9% | [2] 15.5% | [3] 8.65% | [4] 14.6% | [5] 8% | [6] 26.9%

Cc1ccc2c(c1)[nH]c(=S)n2/C=C1\C(=O)Oc2ccccc2C1=O
inactive: [1] -43.8% | [2] -42.1% | [3] -44.4% | [4] -31.7% | [5] -42% | [6] -46%

C=CCOC(=O)CC(=O)OCC=C
inactive: [1] 0.6% | [2] 1.7% | [3] 0.35% | [4] -4% | [5] 3.05% | [6] -5.9%

[Cl][Pt+2][Cl].[NH-]C1CCC1.[NH2-]
inactive: [1] 3.25% | [2] -3.5% | [3] -3.85% | [4] 18.4% | [5] -16.1% | [6] -66.6%

O=C(CCCCl)c1ccccc1
inactive: [1] 0.75% | [2] -4% | [3] -18.1% | [4] 2.35% | [5] -7.1% | [6] -2.6%

O=C(O)c1cc(-c2ccccc2)nc2cc(Cl)ccc12
inactive: [1] 29.9% | [2] 12.8% | [3] 19.1% | [4] -9.35% | [5] 24.4% | [6] 25.6%

N#C/C(N)=C(\C#N)NC=NCCO
inactive: [1] 5.35% | [2] 7.75% | [3] 13.2% | [4] 18% | [5] 10.6% | [6] -37.8%

NC(=O)c1sc(N2CCCC2)nc1N
inactive: [1] 13.2% | [2] 23.9% | [3] 22.1% | [4] 0.95% | [5] 9.8% | [6] 9.05%

Cc1cccc[n+]1CC(=O)c1ccccc1[N+](=O)[O-]
inactive: [1] -5% | [2] 6.85% | [3] -3.3% | [4] -6.55% | [5] -20.6% | [6] 8.1%

COc1cc2[nH]c(-c3ccccc3)cc(=O)c2c(OC)c1OC
inactive: [1] -11.3% | [2] -3.65% | [3] -8% | [4] 0.25% | [5] 8.85% | [6] 3.35%

Cc1ccccc1N1C(=O)C2CC=CCC2C1=O (centres undefined)
inactive: [1] -13.3% | [2] 0.25% | [3] 12.2% | [4] -34.8% | [5] -14.4% | [6] -21.6%

O=S(=O)(Nc1nccs1)c1ccc(NCc2c3ccccc3nc3ccccc23)cc1
inactive: [1] 62.2% | [2] 54.7% | [3] 42.3% | [4] 30% | [5] 17.7% | [6] 49.5%

O=C(O)CNc1ccc([N+](=O)[O-])cc1C(=O)O
inactive: [1] -1.25% | [2] -1% | [3] 2.75% | [4] 7.4% | [5] -6.7% | [6] -5.95%

COc1ccc(C(CC(=O)O)CC(=O)O)cc1
inactive: [1] 46.3% | [2] 12.3% | [3] 16.9% | [4] 15.1% | [5] 6.35% | [6] 44.5%

COc1ccc(/C=N/NC(=O)NCCCN(C)C)cc1
inactive: [1] 3.3% | [2] -29% | [3] -9.9% | [4] -5% | [5] -23.9% | [6] -7.65%

CCCS(=O)(=O)N/N=C(\C)c1cccs1
inactive: [1] 3.65% | [2] -8.1% | [3] 3.25% | [4] -35.5% | [5] 1.35% | [6] -4.2%

CC1CN(C(=O)Cn2cnc([N+](=O)[O-])n2)CC(C)O1 (centres undefined)
inactive: [1] 7.65% | [2] 14.2% | [3] 2.75% | [4] 65.2% | [5] 29.8% | [6] 12.7%

CCOC(=O)Nc1nc2ccn(C)c2s1
inactive: [1] 6.3% | [2] -6.9% | [3] 2.15% | [4] -6.4% | [5] 4.6% | [6] -8%

CCCCn1c(CCC)nc([N+](=O)[O-])c1Sc1ncn[nH]1
inactive: [1] -4.15% | [2] 6.15% | [3] -28.4% | [4] -1% | [5] -20.2% | [6] 8.6%

OCCNCN(CNCCO)c1nc(N(CNCCO)CNCCO)nc(N(CNCCO)CNCCO)n1
inactive: [1] 55.6% | [2] 19.7% | [3] 32.6% | [4] -49.5% | [5] 2.8% | [6] 12.4%

O.[Cl][Co]([Cl])[Cl].c1c[nH]cn1.c1c[nH]cn1
inactive: [1] -0.85% | [2] -5.6% | [3] 15% | [4] 1.95% | [5] 8.4% | [6] -2.7%

Nc1cc(S(=O)(=O)O)cc2ccc(S(=O)(=O)O)cc12
inactive: [1] -4.15% | [2] 6.75% | [3] -14.6% | [4] -4.35% | [5] -5.65% | [6] 3.95%

CN[C@H]1CCc2cc(OC)c(OC)c(OC)c2-c2ccc(O)c(=O)cc21
inactive: [1] 23.8% | [2] -9.45% | [3] 24.8% | [4] -43.5% | [5] 0.3% | [6] 29.7%

NCCCCC(N)C(=O)O.[Cu+2] (centres undefined)
inactive: [1] -13.6% | [2] 3.95% | [3] -4.9% | [4] -6% | [5] -11.8% | [6] -22.8%

CC1CCCC/C1=N\N(C)C (centres undefined)
inactive: [1] -44% | [2] -19.9% | [3] -12.8% | [4] -29.6% | [5] -5.65% | [6] 2.7%

CCCC(CC)(CC)CO
inactive: [1] -21.6% | [2] -6.9% | [3] -16.4% | [4] 12.1% | [5] -10.4% | [6] -6.15%

CCCCCC(=O)/C=C/Sc1n[nH]c(=O)[nH]c1=O
inactive: [1] 60.5% | [2] 41.1% | [3] 64.2% | [4] 27.9% | [5] 55% | [6] 62.1%

COc1cnn(-c2ccccc2)c(=O)c1Cl
inactive: [1] -1.4% | [2] -7.35% | [3] -1.85% | [4] -3.7% | [5] 0.8% | [6] -13.9%

CC(=O)CC1=CC(C(C)(C)C)=CC(=O)C1=O
inactive: [1] 43.1% | [2] 26.1% | [3] 30.1% | [4] 49% | [5] 8.6% | [6] 49.5%

O=C(c1ccccc1)[C@H]1Nc2ccc(Cl)cc2[C@H]2c3ccccc3O[C@H]21
inactive: [1] 33.9% | [2] -6.7% | [3] 12.4% | [4] 18.8% | [5] -1.45% | [6] 2.5%

C/C=C(\C)C(=O)OCC1CC[N+](C)([O-])C1 (centres undefined)
inactive: [1] -23.8% | [2] -8% | [3] -6.7% | [4] -57.9% | [5] 5% | [6] -15.3%

CC(Oc1ccc2ccccc2c1I)C(=O)O (centres undefined)
inactive: [1] 27.9% | [2] 12.8% | [3] 37.8% | [4] 18.6% | [5] 57.4% | [6] 36.8%

COc1ccc(C(=O)CC(=O)C2CCCCC2=O)cc1 (centres undefined)
inactive: [1] -12.5% | [2] -12.3% | [3] -3.4% | [4] -19.8% | [5] 19.3% | [6] -9.05%

CCOC(=O)C1CCCCC1C(=O)OCC (centres undefined)
inactive: [1] -1.7% | [2] -15.8% | [3] -7.3% | [4] -3.55% | [5] -28.1% | [6] -26.9%

Cc1cc(SCC(=O)c2ccccc2)nc2ccccc12
inactive: [1] -6.75% | [2] -24.1% | [3] -8.85% | [4] -2.25% | [5] -53.1% | [6] -2.7%

COc1cc(C2C(C(C)=O)=C(C)Oc3cc4c(cc32)OCO4)cc(OC)c1O (centres undefined)
inactive: [1] 21.1% | [2] 2.5% | [3] -0.25% | [4] 4.15% | [5] 10.1% | [6] 35.5%
